# PubChem BioAssay AID493066 (National Center for Advancing Translational Sciences (NCATS), 2011)
# Inconclusive results are not listed. Calls of active or inactive are those of the source. Calls follow the shape of the dose curve; as a rule, active = well fitted cell-killing curve with a large enough effect; inconclusive = small, poorly fitted or top-dose-only effect; inactive = flat fitted curve, though single readings scatter.
# Assay: HBEC Cell Viability Secondary Assay for qHTS Assay for Epigenetic Modulators
# Details: HBEC normal bronchial cells viability, ATP luminescence, 72 h; series mostly up to 46.1 µM
# Description: NIH Molecular Libraries Screening Centers Network [MLSCN] NIH Chemical Genomics Center [NCGC] MLSCN Grant: 1 X01 MH079860-01 Assay Provider: Elisabeth D. Martinez, University of Texas SW Medical Center NCGC Assay Overview: This secondary assay characterizes selected actives identified in the qHTS of the Locus Derepression (LDR) assay (PubChem AID 1865). The LDR assay detects the derepression of a GFP reporter that is stably integrated in a region of the genome of murine c127i mammary cells that is presumably silenced. Compounds that cause derepression of the locus to express GFP are identified by enumerating GFP positive cells using a laser-scanning microplate cytometer. Selected LDR actives were assayed for killing of HBEC, a patient-derived normal bronchial epithelial line matched to HCC4017 (Pubchem AID XXX), a nonsmall cell lung carcinoma line from the same patient. The HBEC line assays the cytoxicity of test compounds on normal lung cells. Cell viability was measured using a luminescence-based detection reagent that measures cellular ATP levels.
# NCGC Assay Protocol Summary HBEC cells were seeded at 125 cells/5 uL/well in white, solid bottom, 1536 well plates (Greiner). After 16-hour incubation at 37deg C and 5% CO2, 23 nL of compound were transferred into the assay plate via a pin tool. Plates were incubated 72 hours at 37deg C and 5% CO2, then 3.5 uL/well CellTiter-Glo(R) (Promega) detection reagent was added, plates were incubated at ambient temperature for 10 minutes and luminescence was measured by a ViewLux (Perkin Elmer) reader. For further details, see Johnson, RL, Huang, W, Jadhav, A, Austin, CP, Inglese, J, Martinez, ED (2008). A quantitative high-throughput screen identifies potential epigenetic modulators of gene expression. Anal Biochem 375: 237-48. […]
row,SMILES,Potency
1,O=C(N/N=C/c1ccccn1)c1cc(-c2ccc(Cl)cc2)nc2ccccc12,7.05 µM (active)
2,O=[N+]([O-])/C(C=Nc1ccccc1O)=C\Nc1ccccc1O,28.1 µM (active)
3,Cc1ccc(/C=[N+](\[O-])c2ccc(N(C)C)cc2)c2nsnc12,9.96 µM (active)
4,CCC(=O)N1CCN(c2ccc(NC(=O)c3ccc([N+](=O)[O-])o3)cc2Cl)CC1,0.705 µM (active)
5,NC(=S)N/N=C/c1ncc(C(F)(F)F)cc1Cl,6.28 µM (active)
6,N=c1n(CC(=O)c2ccc([N+](=O)[O-])cc2)c2ccccc2n1Cc1ccccc1Cl,11.2 µM (active)
7,COc1ccc(NC(=O)CSc2nc3c(oc4ccccc43)c(=O)n2Cc2ccco2)cc1Cl,7.05 µM (active)
8,CC1=NN(c2nc3ccccc3[nH]2)C(=O)C1Cc1ccccc1 (stereo unspecified),7.05 µM (active)
9,C/C=C/c1ccc(OCC(=O)OCC(=O)NC2CC2)c(OC)c1,inactive
10,O=C(NN1C(=O)c2ccccc2NC1c1ccc([N+](=O)[O-])o1)c1ccc([N+](=O)[O-])cc1 (stereo unspecified),3.97 µM (active)
11,O=C(CSc1cccc[n+]1[O-])c1ccccc1Br,inactive
12,CC1=C/C(=N\NC(=S)Nc2cccnc2)CC(C)(C)C1,9.96 µM (active)
13,CN(C)S(=O)(=O)c1cccc(NC(=S)N/N=C/c2ccco2)c1,inactive
14,CCCC(=O)N1CCN(c2ccc(NC(=O)c3ccc([N+](=O)[O-])o3)cc2Cl)CC1,0.705 µM (active)
15,CCN(CC)CCCNC(=O)CSc1c2c(nc3cc(Cl)ccc13)CCCC2,19.9 µM (active)
16,CCc1nnc(NC(=O)c2cccc(C(=O)Nc3nnc(CC)s3)n2)s1,0.705 µM (active)

row,SMILES,Potency
1,O=C1C=C(Nc2ccc(Cl)cc2)C(=O)N1c1ccc(Cl)cc1,inactive
2,COc1ccc(C(=O)/C=C/Sc2nc3ccccc3o2)cc1,3.15 µM (active)
3,CCOc1ccc(NC(=O)c2nc(S(=O)(=O)Cc3ccccc3F)ncc2Cl)cc1,2.23 µM (active)
4,COc1cccc(/C=N/Nc2nc(Nc3ccccc3)nc(-n3nc(C)cc3C)n2)c1O,11.2 µM (active)
5,COc1cccc(N2CCN(S(=O)(=O)c3ccc(-n4cnnn4)cc3)CC2)c1,inactive
6,C(=N\Nc1nc(-c2ccccn2)nc2ccccc12)/c1ccccc1,3.15 µM (active)
7,COc1ccccc1OCC(=O)N/N=C/C=C/c1ccc([N+](=O)[O-])o1,9.96 µM (active)
8,CCCCOC(=O)Cn1c2ccc(OC)cc2c2nc3ccccc3nc21,14.1 µM (active)
9,CCOn1c(=O)c[n+]([O-])c2ccccc21,inactive
10,COCCNC(=S)N/N=C(\C)c1ccccc1O,inactive
11,Cc1ccc(C(C)C)c(OCc2ccc(C(=O)N/N=C/c3cccc(O)c3O)cc2)c1,14.1 µM (active)
12,S=C(Nc1ccccc1)c1ccccn1,inactive
13,COc1ccc2c(C)nc(Nc3nc(-c4ccccc4)cc(=O)[nH]3)nc2c1,8.88 µM (active)
14,COc1nc(Nc2nc3ccccc3c(=O)[nH]2)nc2ccc(C)cc12,3.15 µM (active)
15,COc1ccc2c(C)cc(SCC(=O)N(C)C3CCS(=O)(=O)C3)nc2c1 (stereo unspecified),inactive
